Results on 7 molecules are retold here after PubChem BioAssay (Tox21).

SMILES strings stand for the structures. A number with no mark means an inactive call. Results filed as inconclusive are left out. Active and inactive are the calls of the source. Unless noted, calls come from the whole dose curve; as a rule, active = well fitted curve in the direction sought with a large enough effect in the repeat runs; inconclusive = weak or mixed curves; inactive = no such curve, though single readings can be large; an effect the other way counts as inactive or inconclusive.

Test [1] is described as follows: qHTS assay for small molecule agonists of the p53 signaling pathway (AID 651631; calls by dose curve; note: nearly all actives have a fitted effect of over 15% in size). In short, it runs like this: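 Beta-lactamase reporter activity under p53 response elements was quantified in HCT-116 cells by FRET fluorescence, following 16 h incubation with test compounds at 37 °C and 2 h substrate development at room temperature.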
(In general: In qHTS, concentration-response curves come from the screen itself.)

The nature of test [2]: qHTS assay for small molecules that induce genotoxicity in human embryonic kidney cells expressing luciferase-tagged ATAD5 (AID 651632). Note: nearly all actives have a fitted effect of over 15% in size. Note: potency is the fitted concentration of half-maximal effect. In short, it runs like this: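 Concentration-response screen for ATAD5 upregulation in HEK293T luciferase reporter cells; 16 hr treatment at 37C, then luminescence after 30 min with Amplite at room temperature.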
A short description of test [3]: qHTS assay for small molecule agonists of the p53 signaling pathway - cell viability (AID 651633; calls by dose curve;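 note: p53RE-bla HCT reporter cells with a stable beta-lactamase p53 reporter; nearly all actives have a fitted effect of over 30% in size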). In a few lines:
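Viability counter-read: CellTiter-Glo luminescence (30 min, room temperature) in the same p53RE-bla plates. These plates had been exposed to compounds for 16 h at 37 C.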

Test [4] in a line: qHTS assay for small molecules that induce genotoxicity in human embryonic kidney cells expressing luciferase-tagged ATAD5 - cell viability (AID 651634; calls by dose curve; note: nearly all actives have a fitted effect of over 25% in size). In a few lines:
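15.5 hr compound or vehicle exposure of HEK293T cells expressing luciferase-tagged ATAD5 at 37C; live-cell protease activity is read by fluorescence after 30 min of CellTiter-Fluor.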

Test [5] is described as follows: qHTS assay for small molecule disruptors of the mitochondrial membrane potential - cell viability (AID 720634; calls by dose curve;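 note: human HepG2 liver cancer cells; nearly all actives have a fitted effect of over 20% in size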). In a few lines:
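In this qHTS format, HepG2 cells plated overnight were pinned with compound, incubated 1 hr, and assayed for ATP luminescence with CellTiter-Glo after m-MPI dye addition.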

Test [6] in a line: qHTS assay to test for compound auto fluorescence at 535 nm (green) in HepG2 cells (AID 720675).
Test [7] can be described thus: qHTS assay to test for compound auto fluorescence at 460 nm (blue) in HEK293 cells (AID 720678). In short, it runs like this:
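HEK293, 2,000 cells/well, 10% dialyzed FBS; attach 4-5 hr 37C; pin compound or DMSO; o/n 37C/5% CO2; fluorescence 405/460 nm; triamterene-equivalent units.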

Test [8] can be described thus: qHTS assay to test for compound auto fluorescence at 590 nm (red) in HEK293 cells (AID 720679). In short, it runs like this: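 Intensity at 540nm excitation and 590nm emission is reported as Rose Bengal sodium-equivalent autofluorescence. Measurements followed overnight exposure (37C, 5% CO2) of HEK293 cells, 2,000 per well, to 23 nL compound.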
The nature of test [9]: qHTS assay to test for compound auto fluorescence at 535 nm (green) in HEK293 cells (AID 720680).
The nature of test [10]: qHTS assay to test for compound auto fluorescence at 460 nm (blue) in HEK293 cell free culture (AID 720681). In short, it runs like this: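 Blue fluorescence (Ex 405/Em 460 nm, triamterene-equivalent) was read immediately after pin transfer of compound or DMSO into medium (DMEM, 10% FBS) without cells.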
A short description of test [11]: qHTS assay to test for compound auto fluorescence at 535 nm (green) in HEK293 cell free culture (AID 720682). In a few lines:
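Each library compound, or DMSO control, is added by pintool to medium alone, comprising DMEM and 10% FBS. Emission at 535 nm following 485 nm excitation is quantified against fluorescein.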

Test [12] can be described thus: qHTS assay to test for compound auto fluorescence at 590 nm (red) in HEK293 cell free culture (AID 720683). In short, it runs like this:
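Red-channel autofluorescence of compounds in culture medium (DMEM, 10% FBS), no cells, measured at 540/590 nm. Rose Bengal sodium is the reference fluorophore for equivalence.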

Test [13] is described as follows: qHTS assay to test for compound auto fluorescence at 590 nm (red) in HepG2 cell free culture (AID 720684). In short, it runs like this:
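Cell-free; medium MEM + 10% FBS; compound or DMSO added by pintool; read Ex 540/Em 590 nm; Rose Bengal sodium as red reference fluorophore.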

The nature of test [14]: qHTS assay to test for compound auto fluorescence at 460 nm (blue) in HepG2 cell free culture (AID 720685). In a few lines:
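Cell-free plates of MEM plus 10% FBS received 23 nL compound or DMSO vehicle; blue-channel (405/460 nm) intensity scored against triamterene as reference fluorophore.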

Test [15] can be described thus: qHTS assay to test for compound auto fluorescence at 460 nm (blue) in HepG2 cells (AID 720687). In short, it runs like this:
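Blue-channel autofluorescence (Ex/Em 405/460 nm, triamterene-equivalent) was measured after 1 hr compound exposure at 37 C, 5% CO2. Cells were HepG2, plated overnight at 37 C in MEM plus 10% FBS.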

The target in test [16] is Glucocorticoid receptor (Homo sapiens) (UniProt P04150). Put plainly: qHTS assay to identify small molecule agonists of the glucocorticoid receptor (GR) signaling pathway (AID 720691; active = well fitted activation curve with a large enough effect in the signal ratio in the repeat runs, not every such curve was filed as active; the % refers to the signal ratio). As to conditions: GR-bla HeLa, beta-lactamase reporter ratio, 18 h; activation: at 62.4 µM (top of the series) unless noted. In short, it runs like this:
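Measures GR pathway activation through a GRE-beta-lactamase reporter stably integrated in HeLa cells, with 18 h compound treatment at 37 C and fluorescence detection using a FRET substrate.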

Test [17] has the same target. Description: qHTS assay to identify small molecule antagonists of the glucocorticoid receptor (GR) signaling pathway (AID 720692; active = well fitted inhibition curve with a large enough effect in the signal ratio in the repeat runs, not every such curve was filed as active; the % refers to the signal ratio). In a few lines: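 Tox21 10K library screened in concentration-response for blockade of dexamethasone (5 nM final)-induced GRE-bla reporter activity in HeLa cells; 18 h treatment, fluorescence read.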
Test [18] in a line: qHTS assay to test for compound auto fluorescence at 590 nm (red) in HepG2 cells (AID 720674). In short, it runs like this: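 Red autofluorescence (Ex/Em 540/590 nm, Rose Bengal sodium equivalents) was measured in HepG2 cells, 2,000 per well in MEM plus 10% FBS, plated overnight at 37 C. Readings were taken 1 hr after adding 23 nL compound or DMSO, at 37 C and 5% CO2.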
The nature of test [19]: qHTS assay for small molecule disruptors of the mitochondrial membrane potential (AID 720635). In a few lines:
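Mitochondrial membrane potential tracked with Mito-MPS dye, red aggregates (ex 540/em 590 nm) against green monomers (ex 490/em 535 nm). Compound treatment 1 hr at 37C, dye 30 min in HepG2.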

Test [20] is described as follows: qHTS assay to test for compound auto fluorescence at 535 nm (green) in HepG2 cell free culture (AID 720686).

Glucocorticoid receptor (Homo sapiens), sequence (P04150 whole entry, looked up): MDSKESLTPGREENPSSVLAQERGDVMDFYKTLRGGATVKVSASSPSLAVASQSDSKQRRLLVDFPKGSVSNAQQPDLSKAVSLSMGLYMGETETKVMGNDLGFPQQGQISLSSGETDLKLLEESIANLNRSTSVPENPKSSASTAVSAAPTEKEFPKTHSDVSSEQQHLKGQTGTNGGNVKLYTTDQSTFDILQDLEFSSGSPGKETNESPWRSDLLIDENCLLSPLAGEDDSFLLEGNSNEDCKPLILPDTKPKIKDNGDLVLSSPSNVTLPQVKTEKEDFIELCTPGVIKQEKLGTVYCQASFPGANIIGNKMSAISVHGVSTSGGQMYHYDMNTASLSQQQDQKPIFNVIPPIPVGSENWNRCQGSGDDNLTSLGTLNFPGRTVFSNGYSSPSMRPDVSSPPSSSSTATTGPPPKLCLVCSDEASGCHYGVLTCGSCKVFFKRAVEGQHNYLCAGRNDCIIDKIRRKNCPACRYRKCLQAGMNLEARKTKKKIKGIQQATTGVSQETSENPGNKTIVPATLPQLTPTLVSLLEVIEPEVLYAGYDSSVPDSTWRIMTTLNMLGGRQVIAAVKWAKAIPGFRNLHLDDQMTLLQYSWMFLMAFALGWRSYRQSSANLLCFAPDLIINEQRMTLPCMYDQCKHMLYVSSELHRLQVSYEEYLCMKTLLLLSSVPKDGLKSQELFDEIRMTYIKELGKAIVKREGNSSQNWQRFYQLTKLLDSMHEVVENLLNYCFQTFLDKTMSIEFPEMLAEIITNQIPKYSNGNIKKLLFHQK

In the case of `Nc1ccccc1S(=O)(=O)c1ccccc1`, the Potency entry in [1], in test [2], in test [3], in test [4], in [5] and in test [6] was “inactive” in each case. Also, the Potency entry in test [8], in test [12], in test [13], in test [16] and in test [17] was “inactive” throughout. Besides, the outcome in test [7], in test [9], in test [10], in test [11], in test [14] and in test [15] was inactive.
With `Cc1oc2c(NC(=O)c3c(Cl)cccc3Cl)cccc2c1C(C)(C)O`, the Potency entry in test [1], in test [2], in [3], in test [18], in test [6] and in test [8] was “inactive” each time. The Potency result in test [12] and in test [13] was “inactive” throughout. Moreover, the molecule was classed as inactive in test [7], in test [9], in [10], in [11], in [14] and in test [15].
For `CC(C)(O)c1ccc(CNC(=O)c2cccnc2Oc2ccc(F)cc2)cc1`, the Potency result in test [1], in [2], in test [4], in test [5], in [19] and in test [18] was “inactive” in each case. In addition, the Potency result in test [6], in [8], in [12], in test [13], in test [20] and in test [16] was “inactive” in each case. In [17], the Potency result is “inactive”. The outcome in test [7], in test [9], in test [10], in [11], in test [14] and in [15] was inactive.
In the case of `NC(=O)C(c1ccccc1)(c1ccccc1)[C@@H]1CCN(CCc2ccc3c(c2)CCO3)C1`, the Potency entry in test [1], in [2], in [4], in [5], in test [18] and in [6] was “inactive” throughout. In addition, the Potency entry in [8], in test [12], in test [13], in test [20], in test [16] and in test [17] was “inactive” throughout. For the same molecule, the molecule was classed as inactive in test [7], in test [9], in [10], in test [11], in [14] and in test [15].
With `CCOC(=O)c1cccnc1`, the Potency result in [1], in test [2], in test [3], in test [5], in [19] and in test [6] was “inactive” throughout. Moreover, the Potency entry in test [8], in [12], in test [13], in [20] and in test [16] was “inactive” in each case. Moreover, the result in test [7], in test [9], in test [10], in test [11], in test [14] and in test [15] was inactive.
With `C[C@H](CCC(=O)O)[C@H]1CC[C@H]2[C@@H]3CC[C@@H]4C[C@H](O)CC[C@]4(C)[C@H]3C[C@H](O)[C@]12C`, the Potency result in test [1], in test [2], in [4], in test [5], in test [18] and in [6] was “inactive” in each case. Moreover, the Potency result in test [12], in [13], in test [20] and in test [16] was “inactive” throughout. Also, the call in [7], in [9], in test [10], in test [11], in test [14] and in test [15] was inactive.
Consider `COc1cc(C(=O)OCCCN2CCCN(CCCOC(=O)c3cc(OC)c(OC)c(OC)c3)CC2)cc(OC)c1OC`, for which the Potency result in [1], in [4], in [5], in test [18], in test [6] and in test [8] was “inactive” each time. The Potency entry in test [12], in [13], in [20], in [16] and in test [17] was “inactive” each time. Moreover, the Potency in [2] was 8.41 µM (active). The molecule was classed as inactive in test [7], in test [9], in test [10], in test [11], in [14] and in test [15].
